Bioassay records as filed in PubChem.
Shiga inhibitor: inhibitors of Shiga toxin in Vero cells; Vero cells, Shiga toxin protein synthesis inhibition reporter; inhibition, % at 38.7 µM; 9.2% of 290,000 active; in the data active = inhibition mostly above about 28%, no sharp cut-off; inactive = mostly below about 43%; also: 0% is about no effect
Lassa entry inh: Lassa virus entry inhibition; Lassa virus pseudotype entry inhibition, cell reporter; Potency, µM (doses to about 37.9 µM), for the others: top-dose activity change, negative = inhibition, actives largely listed as inhibitors; 1.2% of 300,000 active; AID 540256; calls by dose curve; tested in HEK293 cells; also: potency is read from the fitted curve at half-maximal effect; % is scaled to controls: 0 for no effect and ±100 for the full control effect; nearly all actives have a fitted effect of over 50% in size
MARV entry inh: Marburg virus entry inhibition. Marburg virus pseudotyped entry inhibition, cell reporter. Potency, µM (highest dose often 37.8 µM), for the others: top-dose activity change, negative = inhibition, usual class: inhibitors. 1.8% of 300,000 active. AID 540276; calls by dose curve; tested in HEK293 cells; also: potency is read from the fitted curve at half-maximal effect; % is scaled to controls: 0 for no effect and ±100 for the full control effect
CHX counter: affects cycloheximide protein synthesis inhibition readout, counter-screen; cell reporter, cycloheximide protein synthesis inhibition counterscreen; max response, %; 12% of 300,000 active; in the data active = max response mostly above about 13%, no sharp cut-off; inactive = mostly below about 14%; also: read at 38.3 µM for the half of the compounds with a filed dose; 0% is about no effect
Active calls of the source: *; ? = inconclusive; . = not tested or not shown; + = active, no number; [ ] = another dose, or the depositor's remark. This is a sample that favours compounds with a hit; in the whole collection about 12% have one here.

SMILES	Shiga inhibitor	Lassa entry inh	MARV entry inh	CHX counter
CC(/C=C/c1ccc(O)cc1)=N/O	28*	0%	22%[46.1 µM]	19*
Cc1cccc(NC(=S)NCc2ccc3c(c2)OCO3)c1	-15	-6%	?	-2
CCC(=O)Nc1ccc(NC(=O)c2ccccc2)nc1	70*	.	.	25*
COc1ccc(CC(=O)Nc2nc3ccccc3[nH]2)cc1	-7	7%[46.1 µM]	13%[46.1 µM]	6
CC1(C)C2CC=C(/C=N/NC(=S)NCCc3ccccc3)C1C2 (stereo not drawn)	29	.	-30%[46.1 µM]	17*
O=[N+]([O-])c1cc(S(=O)(=O)N2CCCC2)ccc1OCc1ccccc1	17	18%	-4%[46.1 µM]	28*
Cc1cc(C)cc(NC(=O)N2CCc3ccccc3C2)c1	75*	-9%[46.1 µM]	?	36*
CC(C)Oc1ccc(/C(O)=C2/C(=O)C(=O)N(CCN(C)C)C2c2cccs2)cc1 (stereo not drawn)	74*	-2%	-2%	18*
COc1cccc(-n2c(=O)c3sccc3n(CC(=O)NC3CCCCC3)c2=O)c1	-11	-1%	15%[46.1 µM]	-12
Cc1nc([N+](=O)[O-])c(SCC(O)CCl)n1Cc1ccc(Cl)cc1 (stereo not drawn)	-17	0%	?	-8
Cn1cc(C(=O)N/N=C/c2ccc(Br)c([N+](=O)[O-])c2)c2ccccc21	8	0%	-3%[46.1 µM]	1
COc1c(C)cccc1C(=O)Nc1ccc(CN2CCCCC2)cc1	56	25%	1%	37*
Cc1ccc(Nc2nc(N)nc(CSc3nc(C)cc(C)n3)n2)cc1	-5	0%	?	3
COc1ccc(C(CCNCc2ccc(OC(C)C)cc2)C(C)C)cc1 (stereo not drawn)	-9	?	?	-4
Cc1c(C)c2ccc(OCC(=O)Nc3ccccn3)c(C)c2oc1=O	35*	.	.	22*
CC(C)(C)OC(=O)CNC(=O)c1[nH]cnc1C(=O)NCCCCCNC(=O)OC(C)(C)C	1	.	.	0
Cc1c(C)c2ccc(OCC(=O)N3CCOCC3)c(C)c2oc1=O	25	3%[46.1 µM]	-1%[46.1 µM]	20*
FC(F)(F)c1cc(Cl)c2nc(-c3ccccc3)cn2c1	88*	?	?	41*
Cn1c(CCN2CCOCC2)nc2cc(NC(=O)COc3ccccc3)ccc21	18	-3%	?	0
COc1ccc(Br)cc1CN(C)C(=O)c1cnc(C)cn1	-5	.	.	-5
O=C(CN1CCN(c2ccccc2F)CC1)c1c[nH]c2ccc(F)cc12	-10	?	12µM*	-4
COc1ccc(CCNC(=O)c2ccc(CNS(=O)(=O)c3cc(C)ccc3C)cc2)cc1OC	-11	?	10µM*	1
O=C(CCOc1ccccc1)N(Cc1cccnc1)c1nc2ccc(F)cc2s1	.	-13%[46.1 µM]	.	.
Cc1ccc2[nH]cc(C(c3ccccc3)c3cccs3)c2c1 (stereo not drawn)	.	-11%[46.1 µM]	?	.
Cc1ccc(NC(=S)N(Cc2cccs2)Cc2cc3cccc(C)c3[nH]c2=O)cc1	-7	?	-5%	-1
SMILES	Shiga inhibitor	Lassa entry inh	MARV entry inh	CHX counter
COc1ccc(C(=O)NC(CCSC)C(=O)N2CCCCCC2)cc1 (stereo not drawn)	-4	7%[46.1 µM]	1%[46.1 µM]	-4
C[C@@H]1[C@@H](Sc2ccccc2)CC(=O)O[C@@H]1c1ccc(-c2ccccc2)cc1	82*	.	.	63*
CC(C)OC(=O)/C(=C/c1ccc2c(c1)c1ccccc1n2C)NC(=O)c1ccccc1	53*	?	?	20*
C[C@H]1CCC/C=C/[C@@H]2C[C@H](O)C[C@H]2[C@H](O)[C@H](S(=O)c2ccc(O)cc2)CC(=O)O1 (stereo partly drawn)	.	1.3µM*	?	.
COC(=O)c1ccc2c(c1)c(I)c(-c1ccc(OC)cc1)n2C	+	.	.	37*
Cc1ccccc1-c1nc2cc(Cl)ccc2o1	87	?	0%	38*
Nc1ccc2c(c1)COc1ccccc1O2	88*	86%[14.3 µM]	14%	16*
CCOc1ccc(NC(=O)c2ccc(NC(=S)NC3CC3)cc2)cc1	51*	13%	0%[46.1 µM]	11
O=C(Nc1cccc(Cl)c1)c1ccc2c(c1)SC1=NS(=O)(=O)CCN12	-11	?	?	-4
COc1ccccc1NC(=O)c1ccccc1C(=O)Nc1ccccc1OC	-2	-27%	4%	-3
CCOC(=O)C1C(=O)C=C(c2ccc(C)cc2)CC1c1cccc([N+](=O)[O-])c1 (stereo not drawn)	-19	?	?	5
Cc1cccc(C(=O)N2CCN(S(=O)(=O)N3CCCCCC3)CC2)c1	-5	3%	4%[46.1 µM]	-6
COCCN1C(=O)C2=C(C1=O)C1N(C)c3ccccc3[C@@]13C[C@@H](CO)N=C3N2 (stereo partly drawn)	.	.	25%[14.2 µM]	.
O=C(O)CSc1ncn[nH]1	-19	10%	-21%	-3
COc1ccccc1C1C=C(c2ccc(C)cc2)Nc2nnnn21 (stereo not drawn)	54	-24%	2%	16
